Hit rate of the full screen: of about 48,000 compounds, about 13,000 (27%) showed an effect of 50% or more. Some of the results follow.
These compounds were tested on Wolbachia pipientis (assay: Anti-Wolbachia Cell-Based Screen). Conditions: 5 µM.
Type: functional
Parameters: scale not given: in the data most compounds retested in dose-response had high values

Row | Structure (SMILES) | Percent Effect [%]
1 | O=C(O)C(F)(F)F.O=C(O)C(F)(F)F.O=c1ccc2c(n1CCN1CCCC1)CCN(Cc1ccoc1)CC2 | -0.3339
2 | Cc1nnc(CN(C)CCc2nc(-c3cccc(Cl)c3)no2)n1C | -15.48
3 | Cc1cc2nc(CO[C@H]3CN(C4CCN(C)CC4)C[C@H]3F)[nH]c2cc1C | -19.54
4 | CCc1cccc(NS(=O)(=O)c2cc(C)c(C(=O)O)s2)c1 | -4.966
5 | COc1ccc(CN(C(=O)CCC(C)C)c2cnn(C)c2)c(OC)c1 | -10.12
6 | COC1(CNS(=O)(=O)c2ccccc2Cl)CCSC1 (configuration not stated) | -2.993
7 | CC(=O)N1CCCN(C(=O)NCCCN(C)S(C)(=O)=O)CC1 | -3.578
8 | O=C(O)c1nn(CC2CC2)c2c1CN(S(=O)(=O)c1cccnc1)CC2 | -14.04
9 | CN(C)S(=O)(=O)N(C)C(c1cccc(F)c1)c1ccccn1 (configuration not stated) | 51.58
10 | O=C1CC(CNc2cncc(Br)c2)c2ccccc2N1 (configuration not stated) | 11.7
11 | O=C(c1ccsc1)N1CCC(Nc2cccnn2)CC1 | 95.56
12 | COc1ccc(CN2CC[C@H]3CO[C@H](CNC(=O)N(C)C)[C@H]3C2)cc1.O=C(O)C(F)(F)F | -1.403
13 | CCc1ccc(C2c3nc[nH]c3CCN2Cc2nccn2CC)nc1 (configuration not stated) | 105
14 | CN(Cc1nccs1)c1nccc(N2CCN[C@H]3CS(=O)(=O)C[C@H]32)n1 | -5.478
15 | CCn1nc(CNC(=O)C2CCCN(CC(N)=O)C2)c2ccccc21 (configuration not stated) | 4.996
16 | CC(=O)c1cccc(OCCCC(=O)N(C)CCc2ccncc2)c1 | 5.185
17 | COc1ccc(CC(C)Nc2cccc(SC)c2)cc1 (configuration not stated) | 111.5
18 | CSCCC(CO)NC(=O)c1sc(-c2ccccc2Cl)nc1C (configuration not stated) | 13.6
19 | COc1ccc(Nc2ccc(C#N)cn2)cc1N1CCCC1=O | -10.87
20 | COc1cc(Cl)cc(CN2CCCC(N3CCCC3)C2)c1OC (configuration not stated) | 116
21 | CCc1nc(CC(=O)Nc2cnn(CC3CCCO3)c2)cs1 (configuration not stated) | -8.649
22 | Cc1cccc(C(=O)N2CCCC2c2c(C)n[nH]c2C)c1 (configuration not stated) | 0.2093
23 | Cn1cc(C(=O)N2CCCC(n3cncn3)C2)ccc1=O (configuration not stated) | -4.437
24 | COCc1nc(CNc2cccc(-c3csc(C)n3)c2)cs1 | -8.53
25 | CCn1cnnc1CCNC(=O)C(C)(C)c1cccc(Cl)c1 | -6.534
26 | CC(C)c1nccn1C1CCCN(C(=O)c2cc(C(N)=O)cs2)C1 (configuration not stated) | 117.7

Row | Structure (SMILES) | Percent Effect [%]
27 | Cc1cc(C(=O)N2C[C@@H]3COC[C@]3(c3nnc(C4CC4)o3)C2)on1 | -20.3
28 | COc1ccc2c(CN3CCCN(Cc4ccncc4)CC3)n[nH]c2c1 | -3.33
29 | CN1C(=O)[C@H]2CC[C@@H]1CN(C(=O)c1nnc3n1CCCCC3)C2 | 10.69
30 | Cc1ccccc1CNc1ccc(S(N)(=O)=O)c(C(F)(F)F)c1 | -19.7
31 | COc1ccc(N2CCOCC3(CCCN(c4cnccn4)C3)C2)cc1 (configuration not stated) | -9.239
32 | Cc1ccc(CNCCS(=O)(=O)N2CCOCC2)cc1C | -37.41
33 | CC(C)Oc1cccc(C(=O)C2CCCN(C(=O)c3ccnn3C)C2)c1 (configuration not stated) | -5.247
34 | CC(NCCN1CCN(C(=O)C2CCCC2)CC1)c1cnn(C)c1 (configuration not stated) | 3.842
35 | O=S(=O)(Nc1ncccc1F)c1cc(Cl)cc2c1OCC2 | -5.525
36 | O=C1CCCN1CCCN1CCCCC1Cn1cncn1 (configuration not stated) | 3.397
37 | Cc1noc(C)c1CC(=O)Nc1ccn(CC(N)=O)n1 | 108.2
38 | O=C(c1ccc2nccnc2c1)N1C[C@@H](CN2CCCC2)[C@@H](CO)C1 | -11.65
39 | Cc1noc(C)c1-c1nc(C2CCCN(C(=O)CN)C2)ccc1CO (configuration not stated) | 107.5
40 | CC(C)(C(=O)NCC(N)=O)c1ccccc1F | -10.57
41 | Cc1nnc2sc(-c3cc(C(C)C)n[nH]3)nn12 | -19.82
42 | Cc1n[nH]c(C2CN(C(=O)c3ccc4c(c3)COC4)CCO2)n1 (configuration not stated) | -48.4
43 | CN(C)C(=O)CN1CCC2(CC1)COC2 | -28.68
44 | COCCNC(=O)C1CN(Cc2cccc(C)n2)Cc2ccnn2C1.O=C(O)C(F)(F)F.O=C(O)C(F)(F)F (configuration not stated) | 6.488
45 | CN(Cc1ccon1)c1nc(-c2ccccn2)nc2c1CCNCC2 | -7.259
46 | CN1CCN(C(=O)c2cccc(CN3CCOCC3)c2)CC1 | 132.9
47 | COCCNC(=O)c1ccc(NCc2c(C)noc2C)cc1Cl | 99.6
48 | COCCOc1ncccc1C(=O)Nc1c(C)cnn1CC1CC1 | -11.28
49 | CSc1ccc(C(=O)C2CCCN(C(=O)CCn3cnnn3)C2)cc1 (configuration not stated) | 95.72
50 | OC(CN1CCC(c2ccn[nH]2)CC1)c1ccc(F)cc1 (configuration not stated) | 112.6
51 | CCN(CC)S(=O)(=O)N1C[C@@H]2CC[C@H](C1)N(Cc1cscn1)C2=O | -30.66
52 | Cc1nc(N2CCOCC2)nc2c1CN(C(=O)C(C)C)CC2 | 99.02

Reference: ChEMBL document CHEMBL3988442, “University of Dundee, Small-Polar-MMV Screening Library” (2021)
